In PubChem BioAssay one finds z-score and composite z-score data, which are given here for 13 compounds.

SMILES strings stand for the structures. Calls of active or inactive are those of the source.

Assay [1] can be described thus: optical density shifts of acrAB sulA E. coli – strain DRC41, OD650, 48 h, E. coli filamentation inducer project, primary screen (AID 1152).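 Note: E. coli MC1000 strain DRC41 lacking acrAB efflux pump and sulA.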 Conditions: higher = more signal, called active from +8 up or from −8 down.
Assay [2] can be described thus: probe aLefty1 binding on compound microarray – biochemical, small-molecule microarray, 635/667 nm fluorescence, primary screen (AID 1153).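 Note: score merges spot fluorescence with signal-to-noise ratio from the scanned slide images.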 Conditions: higher = more signal.
Assay [3] in a line: plasmodial surface anion channel blockers, osmotic lysis – cell-based, P. falciparum Indochina, OD700, 1 h, primary screen (AID 1154). The settings on record: P. falciparum Indochina infected RBC osmotic lysis, higher = more signal, called active from +8 up or from −8 down.
A short description of assay [4]: plasmodial surface anion channel blockers, osmotic lysis – cell-based, P. falciparum Indochina, OD700, 2 h, primary screen (AID 1155).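 Note: lysis reports solute entry through the parasite surface anion channel PSAC.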 The settings on record: P. falciparum Indochina infected erythrocytes, higher = more signal, called active from +8 up or from −8 down.
Assay [5] is described as follows: changes in parasitized red cell lysis, either direction – P. falciparum Indochina, OD700, 3 h, PSAC antagonist project, primary screen (AID 1156). Conditions: P. falciparum-infected erythrocytes, osmotic lysis, higher = more signal, called active from +8 up or from −8 down.
The nature of assay [6]: plasmodial surface anion channel blockers, osmotic lysis – cell-based, P. falciparum Indochina, OD700, 18 h, primary screen (AID 1157). The settings on record: P. falciparum Indochina infected erythrocytes, osmotic lysis OD700, 18 h; higher = more signal, called active from +8 up or from −8 down.
Assay [7] can be described thus: S6 kinase pathway phospho-S6 level changes – cell-based, A549, cytoblot, luminescence, serum-stimulated, primary screen (AID 1158).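 Note: serum-stimulated A549 lung adenocarcinoma cells; signal is phosphorylated S6 detected by cytoblot immunostaining with HRP secondary.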 Conditions: 5 h, higher = more signal.
The target in assay [8] is NADPH oxidase 2 (Homo sapiens) (UniProt P04839). Kind of assay: compounds shifting NOX2 Amplex Red fluorescence – cell-based, HEK293-NOX2, PMA-stimulated, NOX inhibitor project, primary screen (AID 1159). Note: test concentration not given here. The settings on record: 45 min, higher = more signal, called active from +8 up or from −8 down.
Assay [9] concerns the target NADPH oxidase 4 (Homo sapiens) (UniProt Q9NPH5). Kind of assay: compounds shifting NOX4 Amplex Red fluorescence – cell-based, HEK293-NOX4, tetracycline-induced, NOX inhibitor project, primary screen (AID 1160). The settings on record: HEK293-NOX4, Amplex Red H2O2 fluorescence, 45 min; higher = more signal, called active from +8 up or from −8 down.
The target in assay [10] is NADPH oxidase 5 (Homo sapiens) (UniProt Q96PH1). Kind of assay: compounds shifting NOX5 Amplex Red fluorescence – cell-based, HEK293-NOX5, NOX inhibitor project, primary screen (AID 1161). Conditions: HEK293-NOX5, ionomycin, 45 min, higher = more signal.
Sequence of NADPH oxidase 5 (Homo sapiens) (Q96PH1 whole entry, looked up): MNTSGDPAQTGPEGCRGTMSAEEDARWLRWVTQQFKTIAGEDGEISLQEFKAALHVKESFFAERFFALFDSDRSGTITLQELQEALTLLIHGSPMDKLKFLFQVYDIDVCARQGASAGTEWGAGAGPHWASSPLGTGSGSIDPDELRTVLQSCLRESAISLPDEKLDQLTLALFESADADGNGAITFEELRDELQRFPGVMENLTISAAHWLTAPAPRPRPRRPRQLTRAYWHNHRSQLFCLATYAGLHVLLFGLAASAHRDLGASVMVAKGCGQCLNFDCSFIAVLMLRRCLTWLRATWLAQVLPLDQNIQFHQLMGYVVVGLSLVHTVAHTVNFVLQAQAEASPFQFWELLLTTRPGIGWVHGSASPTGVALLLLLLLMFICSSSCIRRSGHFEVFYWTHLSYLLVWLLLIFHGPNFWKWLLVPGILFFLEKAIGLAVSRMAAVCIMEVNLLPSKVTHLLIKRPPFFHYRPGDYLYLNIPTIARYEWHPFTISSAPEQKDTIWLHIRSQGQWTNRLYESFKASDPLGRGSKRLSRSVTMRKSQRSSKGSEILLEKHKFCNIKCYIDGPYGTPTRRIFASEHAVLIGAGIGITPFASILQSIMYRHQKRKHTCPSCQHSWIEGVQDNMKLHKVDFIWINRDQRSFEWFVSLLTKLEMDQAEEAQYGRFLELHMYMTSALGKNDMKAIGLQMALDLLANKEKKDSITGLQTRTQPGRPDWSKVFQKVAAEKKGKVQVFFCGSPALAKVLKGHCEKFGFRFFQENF

Sequence of NADPH oxidase 2 (Homo sapiens) (P04839 whole entry, looked up): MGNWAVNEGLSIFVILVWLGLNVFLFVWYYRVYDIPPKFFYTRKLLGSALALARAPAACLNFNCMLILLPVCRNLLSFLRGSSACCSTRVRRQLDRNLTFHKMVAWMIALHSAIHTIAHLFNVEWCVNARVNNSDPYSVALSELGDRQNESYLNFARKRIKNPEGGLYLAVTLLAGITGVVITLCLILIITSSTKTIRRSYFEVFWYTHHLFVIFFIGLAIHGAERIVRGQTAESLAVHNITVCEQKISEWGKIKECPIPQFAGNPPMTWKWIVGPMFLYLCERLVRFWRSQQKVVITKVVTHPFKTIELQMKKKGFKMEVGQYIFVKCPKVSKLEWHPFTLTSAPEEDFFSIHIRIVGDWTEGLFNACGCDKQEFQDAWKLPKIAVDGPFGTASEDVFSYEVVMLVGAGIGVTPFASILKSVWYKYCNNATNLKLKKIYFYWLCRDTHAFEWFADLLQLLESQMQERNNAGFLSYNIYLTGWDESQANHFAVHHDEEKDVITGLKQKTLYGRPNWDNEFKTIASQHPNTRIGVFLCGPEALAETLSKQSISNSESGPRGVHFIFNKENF
Sequence of NADPH oxidase 4 (Homo sapiens) (Q9NPH5 whole entry, looked up): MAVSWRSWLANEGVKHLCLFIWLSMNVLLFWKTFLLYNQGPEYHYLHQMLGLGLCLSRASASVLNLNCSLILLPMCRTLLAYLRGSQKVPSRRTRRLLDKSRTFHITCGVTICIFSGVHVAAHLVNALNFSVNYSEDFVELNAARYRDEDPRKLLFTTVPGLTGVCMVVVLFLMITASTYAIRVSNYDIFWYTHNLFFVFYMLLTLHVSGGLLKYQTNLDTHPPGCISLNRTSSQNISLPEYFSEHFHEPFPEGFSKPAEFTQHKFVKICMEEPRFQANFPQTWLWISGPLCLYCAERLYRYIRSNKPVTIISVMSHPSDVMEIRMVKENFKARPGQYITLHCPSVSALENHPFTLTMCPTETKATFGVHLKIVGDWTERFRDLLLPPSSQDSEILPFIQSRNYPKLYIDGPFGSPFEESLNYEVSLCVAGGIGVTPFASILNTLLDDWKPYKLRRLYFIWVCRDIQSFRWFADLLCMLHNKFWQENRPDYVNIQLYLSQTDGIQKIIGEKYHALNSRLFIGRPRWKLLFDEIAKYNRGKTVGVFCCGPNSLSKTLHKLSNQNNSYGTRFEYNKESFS

Consider `[N-]=[N+]=NC[C@H](Cc1ccccc1)NC(=O)c1ccccc1`, for which the z-score in assay [1] was 1.44 (inactive); in assay [3], 0.0465 (inactive); in assay [4], 0.872 (inactive); in assay [5] it was 0.264 (inactive); in [6], 0.432 (inactive); in [7], -0.282. The z-score in [8] is 0.192 (inactive); in [9], -0.441 (inactive); in assay [10] it was 0.122. Besides, in assay [2], the composite z-score came to 0.0606.
Take `COc1ccc(NC(=O)O[C@H]2[C@@H]3OC(=O)[C@H](Cc4cccc(Br)c4)C/C=C/C[C@@H](Cc4cccc(Br)c4)C(=O)O[C@H]3[C@@H](OC)O[C@@H]2CO)cc1`: the z-score in assay [1] is 0.446 (inactive); in assay [3], 0.469 (inactive); in assay [4], -0.173 (inactive); in assay [5], -0.284 (inactive); in assay [6], 0.434 (inactive); in assay [7], 0.353. Further, the results for the z-score in assay [8], in [9] and in [10] were -1.73 (inactive), -1.21 (inactive) and -1.64, respectively. This compound also came in with a composite z-score in [2] of 0.358.
For `COCCOC(=O)N1C(=O)[C@@]2(c3cc(C#CCC(C(=O)OC)C(=O)OC)ccc31)[C@H](C(=O)NC[C@H](O)c1ccccc1)[C@H]1C(=O)O[C@H](c3ccccc3)[C@H](c3ccccc3)N1[C@@H]2c1ccc(OCCO)cc1`, the z-score in assay [1] was 0.0789 (inactive); in assay [3], 7.02 (inactive); in assay [4], 2.02 (inactive); in [5] it was 0.53 (inactive); in [6], 1.12 (inactive); in [7] it was -0.273. The z-score in assay [8] was 1.41 (inactive); in assay [9], 0.805 (inactive); in assay [10] it was 0.938. Further, the composite z-score in assay [2] was -0.118.
As for `CC(C)C(=C=CC[C@@H](O)c1cccc(OCCO)c1)C[C@@H](O)c1ccccn1`, the z-score in [1] is 0.599 (inactive); in [3], 8.55 (active); in [4], 0.809 (inactive); in assay [5], 0.489 (inactive); in assay [6] it was 0.527 (inactive); in [7], 0.0722. In addition, the z-score in [8] was -1.37 (inactive); in assay [9], -0.666 (inactive); in [10], -1.45. In addition, in [2], the composite z-score amounted to 0.0502.
As for `COc1cccc(/C=C(\C#N)C(=O)Nc2c(C)n(C)n(-c3ccccc3)c2=O)c1`, the z-score in [1] was 1.42 (inactive); in [3], 2.13 (inactive); in assay [4] it was -0.901 (inactive); in assay [5], 0.381 (inactive); in [6] it was -0.924 (inactive); in assay [7], 1.06. Further, the z-score in [8] was -0.355 (inactive); in [9] it was 0.139 (inactive); in [10], 0.595. The compound further yielded a composite z-score in assay [2] of -0.168.
Turning to `C=CCC(OC(C)=O)[C@@H]1[C@@H](N(Cc2ccc(-c3cccc(C(F)(F)F)c3)o2)C(=O)c2ccc(C)cc2)c2cc(OCCCO)ccc2N1C(=O)Cc1ccc(OC)cc1` (stereo not given in full), the z-score in assay [1] is 2.06 (inactive); in assay [3] it was 2.58 (inactive); in assay [4] it was 0.0001 (inactive); in assay [5], 0.636 (inactive); in assay [6] it was 0.432 (inactive); in [7], 0.194. Also, the z-score was -1.44 (inactive) in assay [8], 0.641 (inactive) in assay [9] and 0.233 in assay [10]. Further, in [2], the composite z-score was found to be 0.0934.
For `CC(C)C(=C=CC[C@H](O)c1cccc(OCCO)c1)CCO`, the z-score in assay [1] is 1.09 (inactive); in [3], 1.77 (inactive); in assay [4], -1.04 (inactive); in assay [5], -1.42 (inactive); in [6], -1.95 (inactive); in assay [7], 0.28. For the same compound, the z-score in assay [8] was -0.24 (inactive); in assay [9], 0.17 (inactive); in assay [10], -1.29. This compound registered a composite z-score in assay [2] of -0.116.
Consider `CC(C)N1CC=CC23O[C@@H]4/C=C\CCCOC(=O)C4[C@H]2C(=O)N(CCCCCCO)[C@@H]3C1=O` (stereo not given in full), for which the z-score in [1] was 2.15 (inactive); in assay [3], 0.904 (inactive); in assay [4] it was 0.0039 (inactive); in [5], 0.622 (inactive); in assay [6], 0.133 (inactive); in [7], 0.842. For the same compound, the z-score in [8] was 1 (inactive); in assay [9], 0.105 (inactive); in assay [10] it was 1.92. Further, in [2], the composite z-score was 0.248.
As for `COC(=O)C(CC#Cc1ccc2c(c1)[C@]1(C(=O)N2)[C@H](c2ccc(OCCO)cc2)N2[C@H](c3ccccc3)[C@H](c3ccccc3)OC(=O)[C@H]2[C@@H]1C(=O)N1CCN(c2ncccn2)CC1)C(=O)OC`, the z-score in [1] is -0.34 (inactive); in assay [3], 4.2 (inactive); in [4] it was 1.62 (inactive); in assay [5], 0.257 (inactive); in [6], 0.539 (inactive); in [7], -0.454. Besides, the z-score in assay [8] is 1.46 (inactive); in [9], 1.05 (inactive); in assay [10] it was 1.52. This compound also displayed a composite z-score in assay [2] of 0.53.
As for `C=CCNC(=O)[C@@H]1[C@H]2C(=O)O[C@H](c3ccccc3)[C@H](c3ccccc3)N2[C@H](c2ccc(OCCO)cc2)[C@@]12C(=O)N(C(=O)OCCOC)c1ccc(C#CCCO)cc12`, the z-score in assay [1] is 3.11 (inactive); in [3] it was 4.81 (inactive); in [4], 0.343 (inactive); in [5], -0.38 (inactive); in [6], -1.47 (inactive); in assay [7], 2.25. Besides, the z-score in assay [8] is 1.3 (inactive); in assay [9] it was 0.821 (inactive); in assay [10] it was -0.573. Moreover, in [2], the composite z-score came to 0.503.
For `C=C(COC)/C(=C/C[C@@H](OC(=O)c1ccncc1)c1ccccc1OCCO)c1cc(C(=O)OC)ccc1OC`, the z-score in assay [1] was 0.132 (inactive); in [3] it was 23.5 (active); in assay [4] it was 6 (inactive); in assay [5], 1.74 (inactive); in [6], 1.02 (inactive); in assay [7] it was 0.171. Further, the z-score in assay [8] is -0.97 (inactive); in [9], -1.4 (inactive); in assay [10], -2.07. In addition, the composite z-score in assay [2] is -0.0654.
Turning to `Cc1ccccc1C(O)C1C=CC2C(=O)N(c3ccccc3)C(=O)C2N1Nc1ccc([N+](=O)[O-])cc1` (stereo not given), the z-score in assay [1] is -0.467 (inactive); in assay [3] it was 26.5 (active); in assay [4], 11.2 (active); in assay [5] it was 2.6 (inactive); in [6], 1.52 (inactive); in [7], -0.483. Also, the results for the z-score in assay [8], in assay [9] and in assay [10] were -1.29 (inactive), -3.58 (inactive) and -1.83, respectively. The composite z-score in assay [2] was 0.186.
Turning to `[N-]=[N+]=NCc1ccccc1[C@H]1OC(c2ccc(OCCCO)cc2)=N[C@@]1(CCS(=O)(=O)c1ccccc1)C(=O)NCc1ccccc1`, the z-score in assay [1] is 1.14 (inactive); in [3], 25 (active); in assay [4] it was 8.39 (active); in [5], 1.49 (inactive); in [6], 1.38 (inactive); in assay [7], 0.127. The z-score is 2.27 (inactive) in assay [8], 0.837 (inactive) in [9] and -0.887 in assay [10]. In [2], this compound showed a composite z-score of -0.271.
